Experimental data taken from ChEMBL document CHEMBL1961873, “Compounds: GSK PKIS; Assays: Nanosyn kinase panel” (2012).

How the values were obtained:
[1] = target: T1, Inhibitor of nuclear factor kappa-B kinase subunit epsilon (Homo sapiens) (UniProt Q14164); conditions: at 1 µM;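 note: reported values are averaged percent inhibition figures against human IKKε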
T1 sequence (whole entry): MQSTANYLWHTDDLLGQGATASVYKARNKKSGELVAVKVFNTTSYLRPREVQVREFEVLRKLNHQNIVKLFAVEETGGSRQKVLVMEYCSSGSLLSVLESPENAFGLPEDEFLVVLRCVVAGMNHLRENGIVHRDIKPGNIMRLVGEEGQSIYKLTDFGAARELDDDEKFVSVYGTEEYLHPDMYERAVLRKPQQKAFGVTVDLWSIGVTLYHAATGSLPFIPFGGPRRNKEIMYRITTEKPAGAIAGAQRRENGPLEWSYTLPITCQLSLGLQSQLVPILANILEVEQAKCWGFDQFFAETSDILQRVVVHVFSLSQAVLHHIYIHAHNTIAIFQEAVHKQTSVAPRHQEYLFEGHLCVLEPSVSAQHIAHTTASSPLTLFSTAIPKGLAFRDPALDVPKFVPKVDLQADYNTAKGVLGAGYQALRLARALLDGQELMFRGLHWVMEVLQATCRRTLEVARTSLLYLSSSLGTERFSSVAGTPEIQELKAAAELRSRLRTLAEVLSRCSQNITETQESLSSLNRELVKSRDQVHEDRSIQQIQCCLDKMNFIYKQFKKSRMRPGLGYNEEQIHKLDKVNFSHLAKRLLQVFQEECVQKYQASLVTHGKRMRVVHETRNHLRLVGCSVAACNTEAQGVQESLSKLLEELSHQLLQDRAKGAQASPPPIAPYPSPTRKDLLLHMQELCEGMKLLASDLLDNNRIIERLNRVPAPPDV

[2] = target: T2, Serine/threonine-protein kinase Nek1 (Homo sapiens) (UniProt Q96PY6); conditions: at 0.1 µM
T2 sequence (whole entry): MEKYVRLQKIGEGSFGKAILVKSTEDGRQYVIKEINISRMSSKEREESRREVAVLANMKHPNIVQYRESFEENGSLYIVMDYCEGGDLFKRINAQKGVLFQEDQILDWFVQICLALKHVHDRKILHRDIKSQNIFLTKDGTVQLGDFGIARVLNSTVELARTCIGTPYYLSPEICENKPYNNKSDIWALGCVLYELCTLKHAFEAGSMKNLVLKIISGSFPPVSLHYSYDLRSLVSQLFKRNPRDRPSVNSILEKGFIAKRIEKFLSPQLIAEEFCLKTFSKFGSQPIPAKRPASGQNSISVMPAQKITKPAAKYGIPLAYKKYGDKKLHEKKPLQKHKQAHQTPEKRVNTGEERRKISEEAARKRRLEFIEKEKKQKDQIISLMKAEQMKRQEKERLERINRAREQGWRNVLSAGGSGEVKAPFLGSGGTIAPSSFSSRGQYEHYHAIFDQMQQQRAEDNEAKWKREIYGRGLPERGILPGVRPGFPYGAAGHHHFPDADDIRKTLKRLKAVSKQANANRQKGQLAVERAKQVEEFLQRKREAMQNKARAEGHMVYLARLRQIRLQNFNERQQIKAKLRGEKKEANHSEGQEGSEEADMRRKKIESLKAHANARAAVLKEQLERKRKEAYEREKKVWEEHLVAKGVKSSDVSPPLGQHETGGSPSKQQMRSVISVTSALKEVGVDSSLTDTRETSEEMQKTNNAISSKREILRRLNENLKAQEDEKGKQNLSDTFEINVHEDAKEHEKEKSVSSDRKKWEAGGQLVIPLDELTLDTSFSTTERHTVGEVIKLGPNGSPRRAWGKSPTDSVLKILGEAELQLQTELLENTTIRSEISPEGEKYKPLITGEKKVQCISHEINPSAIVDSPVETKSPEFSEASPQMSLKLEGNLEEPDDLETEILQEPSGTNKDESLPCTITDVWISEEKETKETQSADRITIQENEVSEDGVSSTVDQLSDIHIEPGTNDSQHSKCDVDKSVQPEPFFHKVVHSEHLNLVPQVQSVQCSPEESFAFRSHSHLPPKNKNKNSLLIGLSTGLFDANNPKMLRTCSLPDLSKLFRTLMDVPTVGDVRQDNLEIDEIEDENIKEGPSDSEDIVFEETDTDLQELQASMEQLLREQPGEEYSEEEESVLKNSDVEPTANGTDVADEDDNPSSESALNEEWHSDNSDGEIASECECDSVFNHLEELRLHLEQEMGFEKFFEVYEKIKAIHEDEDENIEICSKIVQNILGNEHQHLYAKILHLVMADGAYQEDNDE

[3] = target: T2, Serine/threonine-protein kinase Nek1 (Homo sapiens); conditions: at 1 µM
[4] = target: T3, Serine/threonine-protein kinase Nek2 (Homo sapiens) (UniProt P51955); conditions: at 0.1 µM
T3 sequence (whole entry): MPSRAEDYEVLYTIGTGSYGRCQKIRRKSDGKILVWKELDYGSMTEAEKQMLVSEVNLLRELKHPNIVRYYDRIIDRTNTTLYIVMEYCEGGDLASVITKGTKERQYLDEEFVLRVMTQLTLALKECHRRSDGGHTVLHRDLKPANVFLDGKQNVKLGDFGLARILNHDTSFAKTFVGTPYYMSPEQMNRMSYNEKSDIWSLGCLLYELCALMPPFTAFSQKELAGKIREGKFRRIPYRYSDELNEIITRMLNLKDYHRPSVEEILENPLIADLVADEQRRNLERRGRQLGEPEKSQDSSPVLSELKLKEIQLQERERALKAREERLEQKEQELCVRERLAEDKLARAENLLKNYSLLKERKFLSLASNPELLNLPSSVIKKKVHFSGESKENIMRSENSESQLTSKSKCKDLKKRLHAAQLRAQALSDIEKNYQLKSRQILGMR

[5] = target: T3, Serine/threonine-protein kinase Nek2 (Homo sapiens); conditions: at 1 µM
[6] = target: Serine/threonine-protein kinase Nek6 (Homo sapiens) (UniProt Q9HC98); conditions: at 0.1 µM
[7] = target: Serine/threonine-protein kinase Nek6 (Homo sapiens) (UniProt Q9HC98); conditions: at 1 µM
[8] = target: Serine/threonine-protein kinase Nek7 (Homo sapiens) (UniProt Q8TDX7); conditions: at 0.1 µM
[9] = target: Serine/threonine-protein kinase Nek7 (Homo sapiens) (UniProt Q8TDX7); conditions: at 1 µM
[10] = target: T4, Serine/threonine-protein kinase Nek9 (Homo sapiens) (UniProt Q8TD19); conditions: at 0.1 µM
T4 sequence (whole entry): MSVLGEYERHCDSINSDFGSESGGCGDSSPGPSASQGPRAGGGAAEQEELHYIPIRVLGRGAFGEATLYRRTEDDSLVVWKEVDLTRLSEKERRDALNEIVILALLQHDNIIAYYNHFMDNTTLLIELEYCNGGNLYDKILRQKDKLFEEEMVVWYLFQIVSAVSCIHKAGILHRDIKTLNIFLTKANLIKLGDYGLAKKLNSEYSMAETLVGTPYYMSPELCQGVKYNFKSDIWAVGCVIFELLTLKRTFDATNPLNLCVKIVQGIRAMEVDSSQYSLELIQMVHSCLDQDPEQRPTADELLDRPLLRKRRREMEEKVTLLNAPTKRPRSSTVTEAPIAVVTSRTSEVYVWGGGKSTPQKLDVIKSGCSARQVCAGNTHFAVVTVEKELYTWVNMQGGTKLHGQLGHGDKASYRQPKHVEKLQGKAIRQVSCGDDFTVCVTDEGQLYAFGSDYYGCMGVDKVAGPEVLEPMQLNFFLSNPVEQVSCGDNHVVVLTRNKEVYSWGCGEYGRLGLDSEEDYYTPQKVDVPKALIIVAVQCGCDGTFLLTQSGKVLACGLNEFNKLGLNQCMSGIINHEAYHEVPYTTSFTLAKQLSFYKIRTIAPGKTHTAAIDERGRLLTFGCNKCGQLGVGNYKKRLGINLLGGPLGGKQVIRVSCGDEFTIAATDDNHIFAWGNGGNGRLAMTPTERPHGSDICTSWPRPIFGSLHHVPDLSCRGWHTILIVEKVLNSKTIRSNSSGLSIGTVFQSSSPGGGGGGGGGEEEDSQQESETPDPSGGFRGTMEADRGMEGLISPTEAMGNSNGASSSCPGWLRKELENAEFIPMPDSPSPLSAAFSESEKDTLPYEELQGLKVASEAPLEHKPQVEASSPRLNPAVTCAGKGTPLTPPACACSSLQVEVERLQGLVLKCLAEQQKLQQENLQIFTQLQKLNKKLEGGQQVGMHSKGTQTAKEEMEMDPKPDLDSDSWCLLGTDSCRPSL

[11] = target: T4, Serine/threonine-protein kinase Nek9 (Homo sapiens); conditions: at 1 µM
[12] = target: Serine/threonine-protein kinase PLK1 (Homo sapiens) (UniProt P53350); conditions: at 0.1 µM
[13] = target: Serine/threonine-protein kinase PLK1 (Homo sapiens) (UniProt P53350); conditions: at 1 µM
[14] = target: T5, Dual specificity protein kinase TTK (Homo sapiens) (UniProt P33981); conditions: at 0.1 µM
T5 sequence (whole entry): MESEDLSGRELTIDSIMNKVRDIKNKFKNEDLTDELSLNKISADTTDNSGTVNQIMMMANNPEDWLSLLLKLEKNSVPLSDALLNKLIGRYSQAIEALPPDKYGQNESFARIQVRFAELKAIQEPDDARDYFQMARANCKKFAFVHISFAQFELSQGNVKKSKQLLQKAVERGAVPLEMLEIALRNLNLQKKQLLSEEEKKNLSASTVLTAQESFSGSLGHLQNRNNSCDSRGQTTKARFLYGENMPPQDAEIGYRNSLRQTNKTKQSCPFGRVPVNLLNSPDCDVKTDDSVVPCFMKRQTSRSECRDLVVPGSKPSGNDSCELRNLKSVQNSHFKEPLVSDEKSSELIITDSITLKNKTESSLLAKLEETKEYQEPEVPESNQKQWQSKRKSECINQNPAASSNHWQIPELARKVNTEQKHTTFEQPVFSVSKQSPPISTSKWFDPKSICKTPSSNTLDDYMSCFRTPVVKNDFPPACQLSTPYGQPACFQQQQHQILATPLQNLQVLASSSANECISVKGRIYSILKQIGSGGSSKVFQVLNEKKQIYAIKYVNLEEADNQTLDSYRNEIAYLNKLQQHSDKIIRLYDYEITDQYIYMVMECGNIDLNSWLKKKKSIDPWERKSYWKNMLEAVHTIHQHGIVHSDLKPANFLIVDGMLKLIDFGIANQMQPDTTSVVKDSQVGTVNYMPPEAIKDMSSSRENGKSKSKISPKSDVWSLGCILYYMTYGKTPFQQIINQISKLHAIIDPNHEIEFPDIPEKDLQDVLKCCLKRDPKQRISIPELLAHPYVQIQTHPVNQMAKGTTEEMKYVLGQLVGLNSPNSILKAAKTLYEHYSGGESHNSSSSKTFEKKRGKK

[15] = tested on: T6, Receptor-type tyrosine-protein kinase FLT3 (Homo sapiens), P36888 [D835Y]; conditions: at 1 µM
T6 sequence (whole entry): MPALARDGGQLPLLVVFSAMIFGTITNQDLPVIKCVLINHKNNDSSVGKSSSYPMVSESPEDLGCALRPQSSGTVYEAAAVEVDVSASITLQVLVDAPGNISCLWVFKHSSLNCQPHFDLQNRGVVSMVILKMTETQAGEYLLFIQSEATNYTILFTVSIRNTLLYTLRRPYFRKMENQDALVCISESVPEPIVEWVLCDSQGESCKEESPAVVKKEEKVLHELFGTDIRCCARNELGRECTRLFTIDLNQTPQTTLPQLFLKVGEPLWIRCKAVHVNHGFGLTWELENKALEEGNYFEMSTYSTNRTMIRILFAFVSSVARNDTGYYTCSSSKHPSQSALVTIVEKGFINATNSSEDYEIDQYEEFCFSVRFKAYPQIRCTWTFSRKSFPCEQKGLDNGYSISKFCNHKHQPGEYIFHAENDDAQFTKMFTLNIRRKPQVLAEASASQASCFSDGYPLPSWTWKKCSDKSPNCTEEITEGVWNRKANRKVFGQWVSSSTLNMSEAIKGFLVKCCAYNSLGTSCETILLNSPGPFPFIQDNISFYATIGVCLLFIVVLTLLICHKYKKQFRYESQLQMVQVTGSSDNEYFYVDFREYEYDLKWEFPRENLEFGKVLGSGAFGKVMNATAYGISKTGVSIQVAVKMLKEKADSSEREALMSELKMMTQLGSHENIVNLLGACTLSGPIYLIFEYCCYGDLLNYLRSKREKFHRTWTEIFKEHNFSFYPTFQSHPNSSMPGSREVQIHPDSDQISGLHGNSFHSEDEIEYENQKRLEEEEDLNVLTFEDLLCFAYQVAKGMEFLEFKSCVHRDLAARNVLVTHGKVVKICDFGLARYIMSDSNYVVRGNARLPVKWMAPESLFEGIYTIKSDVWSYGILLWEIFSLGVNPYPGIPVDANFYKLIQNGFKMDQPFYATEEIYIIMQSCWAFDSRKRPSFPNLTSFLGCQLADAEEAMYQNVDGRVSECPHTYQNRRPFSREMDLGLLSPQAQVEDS

[16] = target: Vascular endothelial growth factor receptor 3 (Homo sapiens) (UniProt P35916); conditions: at 0.1 µM
[17] = target: Vascular endothelial growth factor receptor 3 (Homo sapiens) (UniProt P35916); conditions: at 1 µM
[18] = target: Macrophage colony-stimulating factor 1 receptor (Homo sapiens) (UniProt P07333); conditions: at 0.1 µM
[19] = target: Macrophage colony-stimulating factor 1 receptor (Homo sapiens) (UniProt P07333); conditions: at 1 µM
[20] = target: Tyrosine-protein kinase Fyn (Homo sapiens) (UniProt P06241); conditions: at 0.1 µM
Sequence of Tyrosine-protein kinase Fyn (Homo sapiens) (P06241 2-537 limits assumed): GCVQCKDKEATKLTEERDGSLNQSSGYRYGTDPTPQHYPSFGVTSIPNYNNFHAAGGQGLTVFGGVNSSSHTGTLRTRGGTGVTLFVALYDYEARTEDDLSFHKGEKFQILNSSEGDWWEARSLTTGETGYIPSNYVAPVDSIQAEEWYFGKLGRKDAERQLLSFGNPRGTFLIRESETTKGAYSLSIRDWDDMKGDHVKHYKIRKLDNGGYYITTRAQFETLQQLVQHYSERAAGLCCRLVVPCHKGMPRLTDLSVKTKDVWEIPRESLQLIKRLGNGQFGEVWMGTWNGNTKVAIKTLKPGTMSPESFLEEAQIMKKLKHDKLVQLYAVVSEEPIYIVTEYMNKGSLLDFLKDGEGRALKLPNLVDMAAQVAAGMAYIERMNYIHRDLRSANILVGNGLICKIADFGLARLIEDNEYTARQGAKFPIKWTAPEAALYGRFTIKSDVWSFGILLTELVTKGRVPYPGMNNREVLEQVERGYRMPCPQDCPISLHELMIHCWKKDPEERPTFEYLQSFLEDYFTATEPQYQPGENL

Sequence of Vascular endothelial growth factor receptor 3 (Homo sapiens) (P35916 whole entry): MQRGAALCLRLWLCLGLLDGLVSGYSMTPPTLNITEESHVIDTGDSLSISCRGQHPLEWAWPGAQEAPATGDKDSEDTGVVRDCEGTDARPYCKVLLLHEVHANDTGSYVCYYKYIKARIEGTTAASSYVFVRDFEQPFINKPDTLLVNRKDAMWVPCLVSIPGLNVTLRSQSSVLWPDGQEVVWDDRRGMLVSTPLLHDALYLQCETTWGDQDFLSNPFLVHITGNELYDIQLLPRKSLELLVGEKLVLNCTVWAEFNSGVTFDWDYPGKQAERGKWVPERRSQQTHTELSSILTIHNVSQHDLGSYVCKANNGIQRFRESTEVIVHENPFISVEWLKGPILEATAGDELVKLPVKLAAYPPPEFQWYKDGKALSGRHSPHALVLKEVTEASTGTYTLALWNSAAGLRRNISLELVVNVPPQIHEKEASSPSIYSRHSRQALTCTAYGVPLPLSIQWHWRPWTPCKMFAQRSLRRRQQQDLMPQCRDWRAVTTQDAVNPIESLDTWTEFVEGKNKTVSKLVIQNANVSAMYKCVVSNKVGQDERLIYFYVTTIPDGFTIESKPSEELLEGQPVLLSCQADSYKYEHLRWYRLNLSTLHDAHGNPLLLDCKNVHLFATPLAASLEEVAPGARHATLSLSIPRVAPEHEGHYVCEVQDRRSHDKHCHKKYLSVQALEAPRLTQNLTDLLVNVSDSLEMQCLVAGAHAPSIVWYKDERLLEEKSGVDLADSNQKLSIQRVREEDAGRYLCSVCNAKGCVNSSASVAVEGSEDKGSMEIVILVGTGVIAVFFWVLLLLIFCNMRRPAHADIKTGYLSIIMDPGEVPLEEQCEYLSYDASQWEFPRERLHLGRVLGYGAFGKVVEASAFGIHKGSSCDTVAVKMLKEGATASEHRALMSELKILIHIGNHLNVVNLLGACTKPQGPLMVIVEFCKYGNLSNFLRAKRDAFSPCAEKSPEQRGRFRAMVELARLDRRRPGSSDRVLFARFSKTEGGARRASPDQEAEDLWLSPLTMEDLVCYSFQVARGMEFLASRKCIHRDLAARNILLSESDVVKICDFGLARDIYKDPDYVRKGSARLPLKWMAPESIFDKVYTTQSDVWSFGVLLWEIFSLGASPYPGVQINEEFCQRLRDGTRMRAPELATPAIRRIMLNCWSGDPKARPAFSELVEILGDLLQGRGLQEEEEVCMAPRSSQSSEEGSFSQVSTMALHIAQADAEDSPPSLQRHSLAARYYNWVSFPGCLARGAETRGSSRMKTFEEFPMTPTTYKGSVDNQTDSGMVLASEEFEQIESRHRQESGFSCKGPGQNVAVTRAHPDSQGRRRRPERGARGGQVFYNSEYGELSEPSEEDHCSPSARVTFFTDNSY
Sequence of Serine/threonine-protein kinase Nek6 (Homo sapiens) (Q9HC98 whole entry): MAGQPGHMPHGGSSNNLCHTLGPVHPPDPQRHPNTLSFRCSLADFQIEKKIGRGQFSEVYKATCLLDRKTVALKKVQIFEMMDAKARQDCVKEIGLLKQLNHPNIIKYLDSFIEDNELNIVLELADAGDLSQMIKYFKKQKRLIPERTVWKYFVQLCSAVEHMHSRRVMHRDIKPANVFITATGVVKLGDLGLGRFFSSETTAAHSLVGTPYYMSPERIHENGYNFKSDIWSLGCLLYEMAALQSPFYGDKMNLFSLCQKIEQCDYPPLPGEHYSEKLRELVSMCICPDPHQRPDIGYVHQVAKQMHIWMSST
Sequence of Macrophage colony-stimulating factor 1 receptor (Homo sapiens) (P07333 whole entry): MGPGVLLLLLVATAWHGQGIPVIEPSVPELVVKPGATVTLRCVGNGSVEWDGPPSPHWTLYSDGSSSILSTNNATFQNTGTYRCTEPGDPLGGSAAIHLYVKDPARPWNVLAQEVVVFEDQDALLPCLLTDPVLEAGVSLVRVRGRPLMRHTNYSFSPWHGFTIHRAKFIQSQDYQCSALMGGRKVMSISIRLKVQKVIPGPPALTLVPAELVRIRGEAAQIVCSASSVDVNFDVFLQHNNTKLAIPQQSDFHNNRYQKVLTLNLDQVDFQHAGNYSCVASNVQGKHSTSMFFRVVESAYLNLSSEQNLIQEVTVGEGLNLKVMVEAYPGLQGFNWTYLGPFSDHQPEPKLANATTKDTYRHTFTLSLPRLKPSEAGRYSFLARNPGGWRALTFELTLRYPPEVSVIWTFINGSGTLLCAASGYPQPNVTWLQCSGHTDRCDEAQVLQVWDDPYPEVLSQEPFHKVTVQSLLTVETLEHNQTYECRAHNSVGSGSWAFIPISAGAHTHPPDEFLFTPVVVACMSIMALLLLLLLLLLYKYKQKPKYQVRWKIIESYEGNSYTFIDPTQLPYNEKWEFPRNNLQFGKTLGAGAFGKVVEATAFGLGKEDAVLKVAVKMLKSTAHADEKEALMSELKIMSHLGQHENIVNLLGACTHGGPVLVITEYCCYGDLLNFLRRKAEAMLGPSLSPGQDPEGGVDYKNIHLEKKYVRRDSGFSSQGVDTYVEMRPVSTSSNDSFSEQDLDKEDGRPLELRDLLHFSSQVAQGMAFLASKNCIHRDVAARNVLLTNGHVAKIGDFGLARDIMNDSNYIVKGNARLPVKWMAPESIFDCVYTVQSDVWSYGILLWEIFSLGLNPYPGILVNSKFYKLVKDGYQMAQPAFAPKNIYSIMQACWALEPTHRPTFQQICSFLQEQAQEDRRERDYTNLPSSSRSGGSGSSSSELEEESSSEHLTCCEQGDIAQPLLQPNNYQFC
Sequence of Serine/threonine-protein kinase PLK1 (Homo sapiens) (P53350 whole entry): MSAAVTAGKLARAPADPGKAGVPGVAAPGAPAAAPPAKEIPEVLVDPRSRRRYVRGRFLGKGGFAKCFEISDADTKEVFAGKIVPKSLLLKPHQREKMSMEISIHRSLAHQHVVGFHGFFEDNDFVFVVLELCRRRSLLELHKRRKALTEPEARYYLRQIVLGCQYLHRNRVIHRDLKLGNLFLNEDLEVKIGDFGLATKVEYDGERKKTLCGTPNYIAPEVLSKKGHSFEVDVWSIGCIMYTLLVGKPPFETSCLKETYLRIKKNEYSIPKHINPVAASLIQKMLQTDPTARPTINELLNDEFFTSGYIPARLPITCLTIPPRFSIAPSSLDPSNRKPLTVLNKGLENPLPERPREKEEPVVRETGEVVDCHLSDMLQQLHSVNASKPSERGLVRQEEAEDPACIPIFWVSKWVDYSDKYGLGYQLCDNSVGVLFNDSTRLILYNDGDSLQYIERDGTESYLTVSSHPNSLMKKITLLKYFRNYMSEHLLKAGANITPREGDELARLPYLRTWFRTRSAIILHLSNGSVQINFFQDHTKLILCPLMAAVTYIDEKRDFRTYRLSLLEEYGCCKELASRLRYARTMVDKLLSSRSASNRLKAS
Sequence of Serine/threonine-protein kinase Nek7 (Homo sapiens) (Q8TDX7 whole entry, looked up): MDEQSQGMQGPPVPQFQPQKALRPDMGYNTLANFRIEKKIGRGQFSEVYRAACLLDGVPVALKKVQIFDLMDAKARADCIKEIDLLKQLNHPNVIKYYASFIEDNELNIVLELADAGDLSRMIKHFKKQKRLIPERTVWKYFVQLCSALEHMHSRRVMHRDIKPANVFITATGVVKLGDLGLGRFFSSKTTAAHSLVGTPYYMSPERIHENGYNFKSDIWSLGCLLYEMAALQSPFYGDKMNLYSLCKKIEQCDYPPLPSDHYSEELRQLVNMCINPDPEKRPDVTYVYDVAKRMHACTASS

O=C1Nc2ccccc2/C1=C/Nc1ccc2[nH]c(=O)[nH]c2c1
inhibition [1]: 23.3% | inhibition [2]: 2.99% | inhibition [3]: 2.85% | inhibition [4]: 5.3% | inhibition [5]: 5.56% | inhibition [6]: 2.8% | inhibition [7]: 4.32% | inhibition [8]: 6.08% | inhibition [9]: 4.96% | inhibition [10]: 9.7% | inhibition [11]: 15.6% | inhibition [12]: 5.67% | inhibition [13]: 3.82% | inhibition [14]: 15.4% | inhibition [15]: 65.9% | inhibition [16]: 4.3% | inhibition [17]: 26.6% | inhibition [18]: 11.9% | inhibition [19]: 48.2% | inhibition [20]: 4.36%
